# In PubChem BioAssay (Tox21):
# Values joined by “and” are separate entries in the source; they are usually repeats but may differ in a detail not shown here. Equal entries are not always repeated. Results filed as inconclusive are left out. Entries that show only a call come without a potency. Some compounds were tested as several samples or in several runs, with calls that do not always agree. Active and inactive are the calls of the source. Unless noted, calls follow the shape of the full dose curve.
# Legend:
# [1] = Nuclear factor erythroid 2-related factor 2/antioxidant responsive element (Nrf2/ARE) small molecule agonists: qHTS cell viability counter screen in human keratinocytes (AID 1919968; active = well fitted curve in the direction sought with a large enough effect in the repeat runs; an effect the other way counts as inactive or inconclusive; also: nearly all actives have a fitted effect of over 55% in size); settings: KeratinoSens HaCaT ARE cells viability, CellTiter-Fluor, 24 h; series mostly up to 92.4 µM
# In short: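 Cytotoxicity was multiplexed with the Nrf2/ARE luciferase assay in the same wells. Stably transfected HaCaT keratinocytes were treated with test compounds for 23 h at 37 C. Cell viability was then measured by CellTiter-Fluor fluorescence.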
# [2] = Nuclear factor erythroid 2-related factor 2/antioxidant responsive element (Nrf2/ARE) small molecule agonists: luciferase reporter gene qHTS assay in human keratinocytes (AID 1919969); settings: KeratinoSens HaCaT ARE-luciferase, luminescence, 24 h; series mostly up to 92.4 µM; also: nearly all actives have a fitted effect of over 35% in size; also: potency is read from the fitted curve at half-maximal effect
# [3] = target: Gonadotropin-releasing hormone receptor (Homo sapiens) (UniProt P30968); experiment: Human gonadotropin-releasing hormone receptor (GnRHR) small molecule agonists, calcium flux assay in GnRHR-HEK293 cells (AID 1920063); settings: calcium flux fluorescence, agonist mode; series mostly up to 57.6 µM; also: nearly all actives have a fitted effect of over 35% in size
# Sequence of Gonadotropin-releasing hormone receptor (Homo sapiens) (P30968 whole entry, looked up): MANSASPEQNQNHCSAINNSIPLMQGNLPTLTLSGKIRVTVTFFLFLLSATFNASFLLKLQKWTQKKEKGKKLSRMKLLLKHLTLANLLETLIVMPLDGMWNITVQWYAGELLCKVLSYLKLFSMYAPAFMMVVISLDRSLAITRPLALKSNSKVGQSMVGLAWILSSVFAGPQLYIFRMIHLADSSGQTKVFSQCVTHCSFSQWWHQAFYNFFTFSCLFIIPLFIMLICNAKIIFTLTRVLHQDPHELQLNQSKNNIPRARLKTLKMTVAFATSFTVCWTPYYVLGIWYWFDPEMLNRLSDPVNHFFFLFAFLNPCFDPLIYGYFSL
# In short: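 Agonist activity was measured as intracellular calcium flux in HEK293 cells engineered to stably express human GnRHR. After dye loading for 1 hour at 37 C, compounds in DMSO were added and fluorescence was followed for 3 minutes.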
# [4] = target: KiSS-1 receptor (Homo sapiens) (UniProt Q969F8); experiment: Human kisspeptin (KISS1R) small molecule agonists, calcium flux assay in KISS1R-HEK293 cells (AID 1920064; active = well fitted curve in the direction sought with a large enough effect in the repeat runs; an effect the other way counts as inactive or inconclusive); settings: KISS1R-HEK293, calcium flux fluorescence, agonist; series mostly up to 76.8 µM
# Sequence of KiSS-1 receptor (Homo sapiens) (Q969F8 whole entry, looked up): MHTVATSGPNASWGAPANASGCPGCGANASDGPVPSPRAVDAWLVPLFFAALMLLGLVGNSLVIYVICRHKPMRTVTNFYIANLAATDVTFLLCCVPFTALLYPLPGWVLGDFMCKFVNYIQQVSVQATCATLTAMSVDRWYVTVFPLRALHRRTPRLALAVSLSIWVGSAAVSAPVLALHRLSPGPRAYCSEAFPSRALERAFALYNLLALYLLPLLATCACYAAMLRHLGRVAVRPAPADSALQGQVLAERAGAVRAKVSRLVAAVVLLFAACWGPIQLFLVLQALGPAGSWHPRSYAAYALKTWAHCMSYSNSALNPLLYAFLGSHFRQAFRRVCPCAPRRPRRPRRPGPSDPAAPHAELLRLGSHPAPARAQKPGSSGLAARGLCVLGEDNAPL
# In short: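 Agonist activity is monitored as intracellular calcium rise in engineered HEK293 cells carrying human KISS1R. Cells are dye-loaded for 1 h at 37 C before compound addition, and fluorescence is recorded for 3 min.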
# [5] = G protein-coupled receptor (GPCR) small molecule agonists, calcium flux assay: HEK293 wild type cell line counter screen (AID 1920065); settings: HEK293 WT calcium flux, fluorescence, agonist mode; series mostly up to 57.6 µM
# In short: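 Seed cells, incubate 18 h (37 C, 5% CO2); add calcium dye, 1 h at 37 C; pin-transfer compounds, ATP control or DMSO; read fluorescence 480/540 nm each second for 3 min.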
# [6] = p53 small molecule agonists, cell-based qHTS assay with human liver microsomes: qHTS cell viability counter screen (AID 1963579); settings: p53RE-bla HCT-116 viability, ATP luminescence, 16 h, HLM; series mostly up to 66 µM; also: nearly all actives have a fitted effect of over 45% in size; also: potency is read from the fitted curve at half-maximal effect
# In short: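 Seed p53RE-bla cells at 4,000 per well; incubate 5 h at 37 C; add compound, human liver microsomes and NADPH; incubate 16 h at 37 C; add CellTiter-Glo; after 30 min at room temperature, read luminescence.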
# [7] = p53 small molecule agonists, cell-based qHTS assay with rat liver microsomes: qHTS cell viability counter screen (AID 1963580); settings: p53RE-bla HCT-116 + rat microsomes, ATP viability, 16 h; series mostly up to 66 µM; also: nearly all actives have a fitted effect of over 45% in size; also: potency is read from the fitted curve at half-maximal effect
# In short: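 After the beta-lactamase ratio was read, CellTiter-Glo was added to the same wells and luminescence measured at 30 min; cells had been treated 16 h at 37 C with compounds, rat liver microsomes and NADPH (0.5 mg/mL final each).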
# [8] = p53 small molecule agonists, cell-based qHTS assay: qHTS cell viability counter screen (AID 1963581); settings: p53RE-bla HCT-116 viability, ATP luminescence, 16 h; series mostly up to 66 µM; also: nearly all actives have a fitted effect of over 45% in size
# In short: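 Viability was counter-screened in parallel with the p53 agonist reporter by measuring intracellular ATP luminescence in the same HCT-116 p53RE-bla wells after 16 h compound treatment at 37 C.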
# [9] = target: 5-hydroxytryptamine receptor 2A (Homo sapiens) (UniProt P28223); experiment: 5-hydroxytryptamine receptor 2A (HTR2A) small molecule antagonists, cell-based qHTS assay (AID 1963586); settings: HTR2A-CHO cells, DOI-induced calcium flux, fluorescence; series mostly up to 61.5 µM; also: nearly all actives have a fitted effect of over 45% in size
# Sequence of 5-hydroxytryptamine receptor 2A (Homo sapiens) (P28223 whole entry, looked up): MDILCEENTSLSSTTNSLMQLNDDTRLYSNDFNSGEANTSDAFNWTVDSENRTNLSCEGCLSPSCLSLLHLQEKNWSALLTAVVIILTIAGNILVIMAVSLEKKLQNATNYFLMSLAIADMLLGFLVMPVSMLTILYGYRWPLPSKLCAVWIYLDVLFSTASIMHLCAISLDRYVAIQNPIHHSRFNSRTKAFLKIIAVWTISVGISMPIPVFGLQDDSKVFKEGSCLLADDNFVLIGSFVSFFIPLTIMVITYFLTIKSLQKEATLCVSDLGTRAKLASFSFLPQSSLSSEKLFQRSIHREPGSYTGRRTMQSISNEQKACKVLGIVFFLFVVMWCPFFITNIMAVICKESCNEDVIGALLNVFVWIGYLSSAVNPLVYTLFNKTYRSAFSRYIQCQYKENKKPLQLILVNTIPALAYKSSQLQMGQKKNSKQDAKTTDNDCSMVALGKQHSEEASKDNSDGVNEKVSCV
# In short: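 CHO cells stably expressing human HTR2A were plated for 18 h at 37 C, then loaded with calcium dye for 1 h. Compounds were preincubated 5 min at room temperature before DOI (4 nM solution) was added. Kinetic fluorescence was read for 3 min.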
# [10] = target: 5-hydroxytryptamine receptor 2A (Homo sapiens) (UniProt P28223); experiment: 5-hydroxytryptamine receptor 2A (HTR2A) small molecule agonists, cell-based qHTS assay (AID 1963587); settings: HTR2A-CHO cells, calcium flux fluorescence, agonist mode; series mostly up to 76.8 µM; also: nearly all actives have a fitted effect of over 30% in size; also: potency is read from the fitted curve at half-maximal effect
# In short: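 CHO cells stably expressing human HTR2A, plated 18 h, loaded with calcium dye 1 h at 37 C. Agonist mode: compounds added and intracellular calcium fluorescence recorded kinetically for 2 min at 1 sec intervals.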
# [11] = target: Muscarinic acetylcholine receptor M1 (Homo sapiens) (UniProt P11229); experiment: Cholinergic receptor muscarinic 1 (CHRM1) small molecule antagonists, cell-based qHTS assay (AID 1963588); settings: CHRM1-CHO antagonist mode, calcium flux fluorescence; series mostly up to 61.5 µM; also: nearly all actives have a fitted effect of over 40% in size; also: potency is read from the fitted curve at half-maximal effect
# Sequence of Muscarinic acetylcholine receptor M1 (Homo sapiens) (P11229 whole entry, looked up): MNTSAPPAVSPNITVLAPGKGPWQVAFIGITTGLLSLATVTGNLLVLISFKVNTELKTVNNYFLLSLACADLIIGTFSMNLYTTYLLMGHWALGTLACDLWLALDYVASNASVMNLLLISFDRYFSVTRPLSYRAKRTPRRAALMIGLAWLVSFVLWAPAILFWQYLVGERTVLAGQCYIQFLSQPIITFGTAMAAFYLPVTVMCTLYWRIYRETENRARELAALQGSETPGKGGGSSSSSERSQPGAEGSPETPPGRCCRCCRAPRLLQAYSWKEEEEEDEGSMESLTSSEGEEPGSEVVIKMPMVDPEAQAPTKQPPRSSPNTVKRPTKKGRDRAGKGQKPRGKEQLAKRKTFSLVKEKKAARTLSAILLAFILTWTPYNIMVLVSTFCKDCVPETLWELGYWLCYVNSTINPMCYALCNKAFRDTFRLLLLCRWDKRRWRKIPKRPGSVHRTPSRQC
# In short: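 Compounds were tested at 15 concentrations in three independent runs. Dye-loaded CHRM1-CHO cells were exposed 5 min at room temperature before stimulation by acetylcholine added at 50nM. Intracellular calcium was read kinetically on FDSS for 3 min.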
# [12] = target: Muscarinic acetylcholine receptor M1 (Homo sapiens) (UniProt P11229); experiment: Cholinergic receptor muscarinic 1 (CHRM1) small molecule agonists, cell-based qHTS assay (AID 1963589); settings: CHRM1-CHO cells, agonist mode, calcium flux fluorescence; series mostly up to 76.8 µM; also: nearly all actives have a fitted effect of over 35% in size
# In short: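 Cells were plated and incubated 18 h at 37 C/5% CO2, loaded with calcium dye for 1 h at 37 C, then treated with compounds in DMSO. Fluorescence was recorded kinetically at 1 sec intervals.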
# [13] = cAMP Responsive Elements (CRE) small molecule agonists, cell-based qHTS assay (AID 1963590); settings: CRE-bla HEK293T, beta-lactamase FRET ratio, 3 h; series mostly up to 92.4 µM
# In short: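 Cells carrying a CRE-driven beta-lactamase reporter (HEK 293T) are seeded, incubated overnight (18 h), and treated with test compounds for 3 h at 37 C; reporter activity is then detected with a FRET substrate after 2 h at room temperature.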
# [14] = cAMP Responsive Elements (CRE) small molecule antagonists, cell-based qHTS assay (AID 1963591; active = well fitted inhibition curve with a large enough effect in the signal ratio in the repeat runs, not every such curve was filed as active; the % refers to the signal ratio); settings: CRE-bla HEK293T, beta-lactamase FRET ratio; series mostly up to 92.4 µM
# In short: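 Cells (CRE-bla HEK 293T, DMEM with 10% dialyzed FBS and 25 mM HEPES) are seeded and incubated 18 h. Compounds are added with NKH477 agonist at 0.25 uM final for 3 h, then FRET substrate for 2 h.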
# [15] = target: Beta-2 adrenergic receptor (Homo sapiens) (UniProt P07550); experiment: Adrenergic beta2 receptor (ADRB2) small molecule antagonists, cell-based qHTS assay (AID 1963592); settings: CHO-ADRB2 cells, isoproterenol-stimulated cAMP HTRF ratio, 0.5 h; series mostly up to 92.4 µM; also: nearly all actives have a fitted effect of over 50% in size
# Sequence of Beta-2 adrenergic receptor (Homo sapiens) (P07550 whole entry, looked up): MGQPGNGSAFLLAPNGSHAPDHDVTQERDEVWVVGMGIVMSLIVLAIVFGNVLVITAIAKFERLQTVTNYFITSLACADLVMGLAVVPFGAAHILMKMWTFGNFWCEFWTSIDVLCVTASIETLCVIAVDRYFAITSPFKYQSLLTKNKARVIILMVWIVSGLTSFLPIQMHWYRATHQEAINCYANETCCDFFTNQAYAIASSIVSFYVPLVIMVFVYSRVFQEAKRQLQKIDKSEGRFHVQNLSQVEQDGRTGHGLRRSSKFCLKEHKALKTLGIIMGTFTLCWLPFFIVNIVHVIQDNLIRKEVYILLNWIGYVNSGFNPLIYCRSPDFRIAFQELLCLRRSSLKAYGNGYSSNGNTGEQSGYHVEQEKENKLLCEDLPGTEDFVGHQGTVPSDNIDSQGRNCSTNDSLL
# In short: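 Assay format: CHO-ADRB2 cells, 18-20hr seeding at 37C/5% CO2, then compound plus 1nM isoproterenol agonist mix for 0.5hr RT. Homogeneous time-resolved fluorescence cAMP detection after 1hr, expressed as 665/615 nm ratio.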
# [16] = target: D(2) dopamine receptor (Homo sapiens) (UniProt P14416); experiment: Dopamine D2 receptor (DRD2) small molecule agonists, cell-based qHTS assay (AID 1963594); settings: HEK293-DRD2 cAMP HTRF, agonist mode, 30 min; series mostly up to 92.4 µM; also: nearly all actives have a fitted effect of over 35% in size
# Sequence of D(2) dopamine receptor (Homo sapiens) (P14416 whole entry, looked up): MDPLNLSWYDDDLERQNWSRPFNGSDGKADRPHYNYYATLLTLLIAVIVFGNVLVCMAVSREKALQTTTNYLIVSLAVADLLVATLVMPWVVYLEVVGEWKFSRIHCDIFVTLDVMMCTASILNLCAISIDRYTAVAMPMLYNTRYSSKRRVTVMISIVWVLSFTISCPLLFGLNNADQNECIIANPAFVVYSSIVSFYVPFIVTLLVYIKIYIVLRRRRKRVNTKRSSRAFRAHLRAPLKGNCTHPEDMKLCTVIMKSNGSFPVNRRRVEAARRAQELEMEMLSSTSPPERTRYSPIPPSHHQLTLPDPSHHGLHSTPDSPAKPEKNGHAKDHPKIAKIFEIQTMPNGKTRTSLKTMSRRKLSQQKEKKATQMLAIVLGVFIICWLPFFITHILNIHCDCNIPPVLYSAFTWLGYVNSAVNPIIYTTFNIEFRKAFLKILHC
# In short: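 HEK293 cells stably expressing human DRD2, pre-treated with PDE inhibitor Ro20-1724 (0.1 mM final) and compound 10 min at room temperature, then stimulated with NKH477 (200nM […]) for 30 min. cAMP read by HTRF (665/620 nm).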
# [17] = target: D(2) dopamine receptor (Homo sapiens) (UniProt P14416); experiment: Dopamine D2 receptor (DRD2) small molecule antagonists, cell-based qHTS assay (AID 1963595; active = well fitted inhibition curve with a large enough effect in the signal ratio in the repeat runs, with a control signal flat; the % refers to the signal ratio); settings: HEK293-DRD2 cAMP HTRF antagonist mode; series mostly up to 92.4 µM
# In short: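 Human DRD2 antagonist qHTS measuring cAMP by HTRF. The cells are exposed to compound for 10 min, then to NKH477 (200 nM) and quinpirole (12 nM) for 30 min at RT, with Ro20-1724 (0.1 mM) present throughout.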
# [18] = p53 small molecule agonists, cell-based qHTS assay with human liver microsomes (AID 1963577); settings: HCT-116 p53RE-bla with human liver microsomes, ratio, 16 h; series mostly up to 66 µM;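 also: p53 response element beta-lactamase reporter cells with liver microsomes plus NADPH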
# In short: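 Cells carrying a p53-responsive bla reporter were rested 5 h (37 C, 5% CO2) before compound transfer. Human liver microsomes plus NADPH, 0.5 mg/mL final apiece, supplied metabolism during the 16 h 37 C exposure.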
# [19] = p53 small molecule agonists, cell-based qHTS assay (AID 1963582; active = well fitted activation curve with a large enough effect in the signal ratio in the repeat runs, not every such curve was filed as active; the % refers to the signal ratio); settings: HCT-116 p53RE-bla reporter, beta-lactamase FRET ratio, 16 h; series mostly up to 66 µM
# In short: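 Cells carrying a p53-responsive bla reporter are treated with test compounds for 16 h at 37 C; beta-lactamase activity is then detected with LiveBLAzer B/G FRET substrate after 2 h at room temperature.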
# [20] = target: Beta-2 adrenergic receptor (Homo sapiens) (UniProt P07550); experiment: Adrenergic beta2 receptor (ADRB2) small molecule agonists, cell-based qHTS assay (AID 1963593); settings: CHO-ADRB2 cells, cAMP HTRF, 30 min; series mostly up to 92.4 µM;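 also: CHO cells stably overexpressing human ADRB2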
# In short: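 CHO cells stably over-expressing ADRB2 were plated overnight at 37C, then dosed with compounds plus a stimulation mix containing 100uM IBMX and 25uM Ro-20-1724 for 0.5hr at room temperature. cAMP was measured by HTRF competition, 1hr.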
SMILES,Potency [1],Potency [2],Potency [3],Potency [4],Potency [5],Potency [6],Potency [7],Potency [8],Potency [9],Potency [10],Potency [11],Potency [12],Potency [13],Potency [14],Potency [15],Potency [16],Potency [17],Potency [18],Potency [19],Potency [20]
O=P(OC(CCl)CCl)(OC(CCl)CCl)OC(CCl)CCl,inactive,inactive,inactive,inactive,inactive,inactive,inactive,inactive,inactive,43.4 µM (active) and 2.19 µM (active),inactive,inactive,inactive,inactive,inactive,inactive,inactive,,,
CCC(C)(O)CCC=C(C)C (stereo unspecified),inactive,inactive,inactive,inactive,inactive,,inactive,inactive,,inactive,inactive,inactive,inactive,inactive,inactive,inactive,inactive,inactive,inactive,inactive
Nc1ccc(S(=O)(=O)Nc2ccc(Cl)nn2)cc1,inactive,inactive,inactive,inactive,inactive,inactive,inactive,inactive,,inactive,inactive,inactive,inactive,inactive,inactive,inactive,inactive,,inactive,inactive
CC(C)COC(=O)c1ccc(N)cc1,inactive,inactive,inactive,inactive,inactive,inactive,inactive,inactive,inactive,inactive,inactive,inactive,inactive,inactive,inactive,inactive,inactive,,inactive,inactive
COc1cc(C(=S)N2CCOCC2)ccc1O,inactive,inactive,inactive,inactive,inactive,inactive,inactive,inactive,inactive,inactive,inactive,inactive,inactive,,inactive,inactive,inactive,,inactive,inactive
N[C@H]1C(O)O[C@H](CO)[C@@H](O)[C@@H]1O (stereo partly specified),inactive,inactive,inactive,inactive,inactive,inactive,inactive,inactive,inactive,inactive,inactive,,inactive,inactive,inactive,,inactive,,inactive,inactive
NCCO,inactive,inactive and 27.3 µM (active),inactive,inactive,inactive,inactive and 36.3 µM (active),inactive and 32.4 µM (active),inactive,inactive,,18.8 µM (active),inactive,inactive,inactive,,inactive,inactive,,inactive,
Cc1ccc(N)cc1[N+](=O)[O-],inactive,inactive,inactive,inactive,inactive,,inactive,inactive,inactive,,inactive,,inactive,,inactive,inactive,inactive,inactive,,
OCC(CO)N[C@H]1C[C@](O)(CO)[C@@H](O)[C@H](O)[C@H]1O,inactive,inactive,inactive,inactive,inactive,inactive,inactive,inactive,inactive,inactive,inactive,inactive,inactive,inactive,,inactive,inactive,,inactive,
O=C(O[C@@H](C(=O)O)[C@@H](OC(=O)c1ccccc1)C(=O)O)c1ccccc1,inactive,inactive,inactive,inactive,inactive,inactive,inactive,inactive,inactive,inactive,inactive,inactive,inactive,inactive,inactive,inactive,inactive,,inactive,
CC(=O)OCCN(CCOC(C)=O)c1ccc(N=Nc2ccc([N+](=O)[O-])cc2C#N)cc1,inactive,inactive,inactive,inactive,inactive,inactive,inactive,inactive,inactive,inactive,inactive,inactive,inactive,inactive,inactive,,inactive,,inactive,inactive
Nc1ccc(NCCO)c([N+](=O)[O-])c1,inactive,inactive,inactive,inactive,inactive,inactive,inactive,inactive,inactive,inactive,inactive,inactive,inactive,inactive,,,,,inactive,
CCCCOC(=O)CCCCCCCC(=O)OCCCC,inactive,inactive,inactive,inactive,inactive,inactive,inactive,inactive,inactive,inactive,inactive,inactive,inactive,inactive,inactive,inactive,inactive,,inactive,inactive
NC(=O)c1ccccc1N,inactive,inactive,inactive,inactive,inactive,inactive,inactive,inactive,inactive,inactive,inactive,inactive,inactive,inactive,,inactive,inactive,,inactive,inactive
CC(C)Nc1ccccc1,inactive,inactive,inactive,inactive,inactive,inactive,inactive,inactive,inactive,inactive,inactive,inactive,inactive,inactive,inactive,inactive,inactive,,inactive,inactive
